# Test results published in PubChem BioAssay AID1035470 (Broad Institute, 2014).
# The campaign covered roughly 1,800 compounds. Fewer than 10 were called active. Roughly 16% stayed inconclusive and do not appear here.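 How the source made its calls: active means compound lowering the normal-ribosome reporter at least twice as much as the humanized-ribosome reporter, growth loss under a set limit; inconclusive means no clear call, values can overlap the other calls; inactive means the rest.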 The list is a sample of the results. Results with a measured potency or affinity are listed apart.
# Assay: growth inhibition of wild-type GFP E. coli versus G2058-humanized strain, dose response, G2058 mutant RFP vs wild-type GFP, cherry-pick, two tests (AID 1035470)
# Conditions: E. coli WT-GFP vs G2058-humanized RFP, fluorescence, 24 h; series mostly up to 50 µM; activity change, negative = inhibition: at the top concentration
row,SMILES,"activity change, negative = inhibition"
1,COC(=O)CNC(=O)COC(=O)c1ccc(Cl)nc1,26.5 (inactive)
2,CC(OC(=O)CCc1nc2ccccc2c(=O)[nH]1)C(=O)c1ccc(Br)cc1 (stereo not drawn),1.11 (inactive)
3,C(=C/c1nccc2c1[nH]c1ccccc12)/c1ccc2c(c1)OCO2,-9.87 (inactive)
4,O=C(Nc1cc(S(=O)(=O)N2CCOCC2)ccc1N1CCOCC1)c1ccc([N+](=O)[O-])s1,-15.8 (inactive)
5,Cc1cc(Br)cn2c(Cc3cccc(Cl)c3)c(-c3ccco3)nc12,-8.14 (inactive)
6,Cc1nc2ccccn2c1C(=O)Nc1ccc(Cl)cc1,5.9 (inactive)
7,COC(=O)c1ccc(CSc2nc3ccccc3s2)o1,-11 (inactive)
8,C[C@@H]1CCCCO[C@@H](CN(C)C(=O)CCCN(C)C)[C@H](C)CN([C@@H](C)CO)C(=O)c2cc(NC(=O)Nc3cccc4ccccc34)ccc2O1,31.3 (inactive)
9,Cc1nc(Nc2ccccc2)sc1C(=O)Nc1ccccc1,-26.5 (inactive)
10,Cn1c(=O)c2c(ncn2CC(O)CNc2ccc(F)cc2)n(C)c1=O (stereo not drawn),-11.4 (inactive)
11,CC1Cc2cc(S(=O)(=O)N3CCN(c4cccc(Cl)c4)CC3)ccc2N1C(=O)C1CC1 (stereo not drawn),-12.6 (inactive)
12,Nc1ccccc1C#CC(=O)c1ccccc1,-20.3 (inactive)
13,Cn1cc(CN2CCCC(C(=O)c3cccs3)C2)c(-c2cccc(Cl)c2)n1 (stereo not drawn),-5.45 (inactive)
14,CC(=O)N1c2c(cc(Br)cc2S(=O)(=O)N2CCCCC2)CC1C (stereo not drawn),-1.15 (inactive)
15,CC(OC(=O)COc1ccccc1)C(=O)NC1CCCC1 (stereo not drawn),-8.33 (inactive)
16,O=C(CCNC(=O)c1ccco1)Nc1cccc(Br)c1,-16.9 (inactive)
17,CC1(C)CC2CC(C)(CN2c2ncnc3ccccc23)C1 (stereo not drawn),-16.7 (inactive)
18,CS(=O)(=O)N(CC(=O)N1CCc2ccccc2C1)c1cccc(Br)c1,-13 (inactive)
19,O=S(=O)(NCc1cc(-c2ccccc2)no1)c1ccccc1Cl,-13.4 (inactive)
20,CC(=O)c1ccc(-c2cccc([C@H]3[C@@H]4C=CC[C@@H](C)[C@@H]4C(=O)N3Cc3ccccc3)c2)cc1,-7.13 (inactive)
21,O=C(NC1CCCCC1)C(c1cccc2ccccc12)n1c(=O)c(-c2ccco2)nc2ccccc21 (stereo not drawn),-10.3 (inactive)
22,CC(C)(C)CC(=O)NCCc1csc(-c2ccccc2)n1,1.87 (inactive)
23,Cc1cccc(NC(=O)CN(C)S(=O)(=O)c2cccs2)c1,-12.2 (inactive)
24,Cc1ccc2oc(C(=O)N(C)Cc3ccc(C)o3)c(C)c2c1,-5.54 (inactive)
25,O=C(NCc1cccnc1)C1CCN(S(=O)(=O)c2cc([N+](=O)[O-])ccc2Cl)CC1,-18.9 (inactive)

row,SMILES,"activity change, negative = inhibition"
1,COc1ccc(CNC(=O)c2sc3nc4c(c(C(F)(F)F)c3c2N)CCC4)cc1OC,-15.1 (inactive)
2,CSc1ccccc1OCc1cc(C(=O)N(C)Cc2nonc2C)no1,-7.56 (inactive)
3,O=C1Nc2ccc(F)cc2C12Nc1ccccc1-c1nnc(SCc3ccccc3)nc1O2 (stereo not drawn),-11.2 (inactive)
4,COc1cccc(NC2=Nc3cccc4cccc2c34)c1,-20.4 (inactive)
5,COCc1nnc(NC(=O)c2ccc(S(=O)(=O)N3CCCC3)cc2)o1,-10.3 (inactive)
6,O=C(COc1cccc2c1CCN(Cc1ccc(Br)cc1)C2=O)N1CCOCC1,-5.18 (inactive)
7,Cc1cccc(OCc2nc(C#N)c(N3CCCC3)o2)c1,5.24 (inactive)
8,Cc1onc(-c2c(Cl)cccc2Cl)c1C(=O)Nc1ccc(Cl)cn1,-0.987 (inactive)
9,NS(=O)(=O)c1ccc(NC(=O)CCC(=O)O)cc1,23.6 (inactive)
10,Cc1ccc(NC(=O)C[n+]2cc(-c3ccccc3)n3c2CCC3)cc1,12.5 (inactive)
11,Cc1ccc(S(=O)(=O)Nc2ccc3c(c2)C(=O)N([C@@H](C)CO)C[C@@H](C)[C@H](CN(C)C(=O)c2ccccc2)OCCCC[C@@H](C)O3)cc1,0.461 (inactive)
12,COc1ccc(NC(=O)Nc2cccc3c2O[C@@H](CN(C)S(=O)(=O)c2ccc(Cl)cc2)[C@H](C)CN([C@@H](C)CO)C3=O)cc1,2.46 [at 26 µM] (inactive)
13,O=C1c2ccccc2C(=O)N1CCc1c[nH]c2ccccc12,-10.9 (inactive)
14,CC(=O)Cc1cc(O)c2ccccc2c1OC(=O)c1ccc(Br)cc1,-5.75 (inactive)
15,COc1ccc(CC(=O)NC(C)c2ccc3ccccc3c2)cc1 (stereo not drawn),-2.81 (inactive)
16,Fc1ccc(Br)cc1SCCc1ccncc1,-17.4 (inactive)
17,C[C@@H]1CCCCO[C@@H](CN(C)C)[C@H](C)CN([C@@H](C)CO)C(=O)c2cc(NC(=O)Nc3cccc4ccccc34)ccc2O1,17.4 (inactive)
18,Cc1onc(-c2ccccc2)c1C(=O)Oc1ccccc1,-2.9 (inactive)
19,COC(=O)c1ccc2nc(-c3ccc(OC)c(OC)c3)c(Cc3ccc(C)cc3)n2c1,-12 (inactive)
20,COc1ccc(C(=O)NCCC2=CCCCC2)cc1[N+](=O)[O-],-2.38 (inactive)
21,C[C@H]1CN([C@@H](C)CO)C(=O)CCCn2nncc2CO[C@@H]1CN(C)Cc1ccccc1C(F)(F)F,-15.1 (inactive)
22,COc1ccc(N2C(=O)C3C(c4ccc(C(=O)O)cc4)NC(Cc4ccccc4)(C(=O)O)C3C2=O)c([N+](=O)[O-])c1 (stereo not drawn),5.02 (inactive)
23,Cc1ccc2nc(-c3ccc(Cl)cc3)c(Cc3ccccc3C(F)(F)F)n2c1,11.2 (inactive)
24,COc1ccc2cc(CO)c3cc(OC)c(OC)cc3c2c1,-16.3 (inactive)
25,CC(C)(C)NC(=O)C(c1ccncc1)N(Cc1ccc(F)cc1)C(=O)c1ccc(-c2ccccc2)[nH]1 (stereo not drawn),-0.988 (inactive)

row,SMILES,"activity change, negative = inhibition"
1,Cc1noc(C)c1NC(=O)N(C)C[C@H]1OCCCC[C@@H](C)Oc2ccc(NC(=O)Nc3cccc4ccccc34)cc2C(=O)N([C@@H](C)CO)C[C@H]1C,2.78 (inactive)
2,Cn1c(CCN2CCOCC2)nc2cc(NC(=O)c3cccs3)ccc21,24.4 (inactive)
3,COc1ccccc1C(C(C(=O)c1ccccc1)N1CCOCC1)N1CCOCC1 (stereo not drawn),-8.67 (inactive)
4,Cc1cccc(-c2ccc([C@H]3[C@@H](CO)N4CCCCN(S(=O)(=O)c5ccccc5C)C[C@H]34)cc2)c1,-14.4 (inactive)
5,CCc1cc(CN2CCOCC2)c(NC(=O)c2ccccc2)s1,-6.48 (inactive)
6,COc1ccccc1CC(=O)NCCc1c[nH]c2ccccc12,3.23 (inactive)
7,Cn1c(=O)n(C)c2cc([N+](=O)[O-])c(N3CCN(C(=O)c4cccc(F)c4)CC3)cc21,-10.1 (inactive)
8,O=C(CSCc1ccc(Br)cc1)NCc1ccccn1,-9.31 (inactive)
9,Cc1ccc(CCN2C(=O)c3ccccc3C2C(=O)NCc2cccnc2)cc1 (stereo not drawn),-2.74 (inactive)
10,CS(=O)(=O)c1ccc(Cl)c(NC(=O)COC(=O)c2c(Cl)cccc2Cl)c1,-18.7 (inactive)
11,COCC#Cc1ccc2c(c1)O[C@H](CN(C)C(=O)c1ccccc1)[C@@H](C)CN([C@H](C)CO)S2(=O)=O,-19 (inactive)
12,Cc1noc(C)c1NC(=O)Nc1ccc2c(c1)C(=O)N([C@H](C)CO)C[C@H](C)[C@H](CN(C)C(=O)Nc1ccc3c(c1)OCO3)OCCCC[C@H](C)O2,15 (inactive)
13,CC1(C)CC(=O)c2cnc(N3CCc4ccccc43)nc2C1,6.66 (inactive)
14,S=c1nc(-c2cc(Cl)cc(Cl)c2)[nH][nH]1,-16.2 (inactive)
15,O=[N+]([O-])c1ccc(NCCNCCOc2nonc2-c2ccccc2)c([N+](=O)[O-])c1,-27.2 (inactive)
16,Cc1nn2c(NCc3ccccn3)cc(C(C)C)nc2c1-c1ccccc1,-11.1 (inactive)
17,O=S(=O)(NOCc1ccc(Cl)cc1)c1ccc(Cl)cc1,-15 (inactive)
18,O=C(Nc1ccc2c(c1)OCCO2)C1C(c2ccccc2)=Nc2ccccc2N1C(=O)c1cccnc1 (stereo not drawn),0.765 (inactive)
19,O=C(COc1ccccc1Cl)Nc1nc(-c2ccncc2)cs1,-15.4 (inactive)
20,CCOc1ccccc1N1CC(C(=O)Nc2cccc(S(=O)(=O)N3CCCCC3)c2)CC1=O (stereo not drawn),-18 (inactive)
21,COc1ccc(-c2csc3ncn(-c4ccc(C)cc4)c(=O)c23)cc1OC,-22.9 (inactive)
22,O=C(NCc1nnnn1-c1ccc(Cl)cc1)c1ccc([N+](=O)[O-])o1,-6.35 (inactive)
23,O=[N+]([O-])c1cccc(COc2ccc(CN3CCOCC3)cc2)c1,-1.83 (inactive)
24,C[C@@H]1CN([C@@H](C)CO)C(=O)c2cc(NC(=O)C3CC3)ccc2O[C@H]1CN(C)C(=O)Nc1ccc(C(F)(F)F)cc1,-10.7 (inactive)
25,CCN(CC(=O)Nc1cccc(S(=O)(=O)N2CCCC2)c1)CC(=O)Nc1ccccc1OC,-14.9 (inactive)

row,SMILES,"activity change, negative = inhibition"
1,COC(=O)c1ccc2nc(-c3ccco3)c(Cc3ccc(C)cc3)n2c1,-19.6 (inactive)
2,COc1ccc(CC(=O)Nc2cc(S(=O)(=O)Nc3ccc(OC)cc3)ccc2OC)cc1,-11.4 (inactive)
3,CC(C)CNc1nc(S(=O)(=O)c2ccccc2)c(Cl)s1,-11.6 (inactive)
4,O=C(CN1CCCCC1)n1c2ccccc2c2ccccc21,1.66 (inactive)
5,O=C1c2ccccc2C(c2nnnn2Cc2ccccc2)N1Cc1cccc(F)c1 (stereo not drawn),-9.45 (inactive)
6,Cc1nn(CC(=O)c2ccc(Br)s2)c(C)c1[N+](=O)[O-],-2.97 (inactive)
7,Brc1ccc(-n2cnc(-c3ccccc3)c2)cc1,2.89 (inactive)
8,NC(=O)c1cccnc1Oc1ccc(Cl)cc1Cl,-0.964 (inactive)
9,CCc1ccc(NC(=O)CCc2c(C)nn(-c3ccc(N4CCCCC4)nn3)c2C)cc1,-14.7 (inactive)
10,COc1ccc2c(c1)-c1nc(N)sc1CC2,-4.08 (inactive)
11,CC(C)(C)N(Cc1ccccc1)C(=O)COC(=O)Cn1cnc2ccccc2c1=O,-17.1 (inactive)
12,COc1ccc(OC)c(NC(=O)CN(C)CC(=O)Nc2ccccc2Br)c1,-33 (inactive)
13,O=C(c1ccccc1)C1CN(Cc2ccccc2)CCC1(O)c1ccccc1 (stereo not drawn),-2.03 (inactive)
14,CCC1(CC)NC(=O)N(CC(=O)N2N=C(c3ccc(Cl)cc3)CC2c2ccco2)C1=O (stereo not drawn),-18.3 (inactive)
15,CCOc1ccccc1C(=O)NCC(=O)OCCOc1cccc(Cl)c1,-3.78 (inactive)
16,O=C(Nc1cc(F)ccc1F)N1CCCCN2[C@@H](CO)[C@H](c3ccc(-c4ccncc4)cc3)[C@@H]2C1,-2.55 (inactive)
17,O=S1(=O)N[C@H](Cc2ccccc2)COc2cc(N3CCSCC3)ccc21,-14 (inactive)
18,COc1cccc(NC(=O)c2ccc(NCCCN3CCC(C)CC3)c([N+](=O)[O-])c2)c1,-20 (inactive)
19,Cc1noc(C)c1S(=O)(=O)N(Cc1ccccc1)C(C)C,-8.45 (inactive)
20,Cc1ccc(-c2c(=O)n(O)c3ccccc3[n+]2[O-])cc1,-1.24 (inactive)
21,Cc1nn2c(C)c(C(=O)Nc3ccccc3)cnc2c1-c1ccccc1,-2.61 (inactive)
22,CC(C)(C)S(=O)(=O)Cc1nc(-c2ccc(Cl)c(Cl)c2)cs1,-9.21 (inactive)
23,CCCCc1cc2c(cc1NC(=O)CN1CCCCC1)OCCO2,2.37 (inactive)
